Test results: ChEMBL document CHEMBL3433997, “St. Jude Leishmania screening dataset” (2016)
Values joined by “and” are separate entries in the source; they are usually repeats but may differ in a detail not shown here. Equal values may be shown once.

Experiments:
Assay type in all cases: functional
[1] = molecular target: Solute carrier family 2, facilitated glucose transporter member 1 (Homo sapiens) (UniProt P11166); test: ST_JUDE_LEISH: Cytotoxicity at 2uM final concentration against transgenic Leishmania Mexicana promastigotes LmGLUT1 that are glucose transport deficient and complemented with the human glucose transporter GLUT1. Activity is measured by DNA content using SYBR green in vitro
[2] = molecular target: Hexose transporter 1 (Plasmodium falciparum) (UniProt O97467); test: ST_JUDE_LEISH: Cytotoxicity at 2uM final concentration against transgenic Leishmania Mexicana promastigotes LmPfHT that are glucose transport deficient and complemented with the Plasmodium falciparum hexose transporter. Activity is measured by DNA content using SYBR green in vitro
[3] = molecular target: Glucose transporter (Leishmania mexicana) (UniProt O61059); test: ST_JUDE_LEISH: Cytotoxicity at 2uM final concentration against transgenic Leishmania Mexicana promastigotes LmGT2 that are glucose transport deficient and complemented with the L. Mexicana glucose transporter 2. Activity is measured by DNA content using SYBR green in vitro

Chain of Solute carrier family 2, facilitated glucose transporter member 1 (Homo sapiens) (P11166 whole entry): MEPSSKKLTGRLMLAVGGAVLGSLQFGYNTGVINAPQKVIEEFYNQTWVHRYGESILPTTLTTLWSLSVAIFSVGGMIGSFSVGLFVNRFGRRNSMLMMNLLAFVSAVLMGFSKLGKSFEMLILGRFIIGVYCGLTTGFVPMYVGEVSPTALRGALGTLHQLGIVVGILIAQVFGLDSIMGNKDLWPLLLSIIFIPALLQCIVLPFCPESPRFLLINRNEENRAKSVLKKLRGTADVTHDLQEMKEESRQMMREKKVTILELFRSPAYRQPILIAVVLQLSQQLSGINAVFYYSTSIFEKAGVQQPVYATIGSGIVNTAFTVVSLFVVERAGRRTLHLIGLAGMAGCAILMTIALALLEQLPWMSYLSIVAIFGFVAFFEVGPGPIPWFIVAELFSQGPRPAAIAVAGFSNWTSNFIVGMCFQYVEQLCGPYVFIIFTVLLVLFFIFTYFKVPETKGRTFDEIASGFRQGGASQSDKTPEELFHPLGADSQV

| SMILES | inhibition [1] | inhibition [2] | inhibition [3] |
| --- | --- | --- | --- |
| CCN(CC)CCCC(C)Nc1c2ccccc2nc2ccc3ccccc3c12 (stereo not given) | 1.95% | 2.89% | 2.22% |
| Nc1ncc(-c2cccc(CCN3CCOCC3)c2)cc1-c1nc2cc(Br)ccc2[nH]1 | 14% | 9.95% | 11.8% |
| CN(C(=O)Nc1ccc(C(F)(F)F)cc1)C1CCN(CCCCCNC(=O)/C=C/c2ccc(Cl)c(Cl)c2)CC1 | 4.18% | 2.6% | 0.47% |
| Cc1cc(N[C@@H](CC(C)C)C(=O)NCCc2ccccc2)nc(NCCc2ccc(F)cc2)n1 | -0.03% | 0.66% | -1.31% |
| CNC(=O)c1ccccc1Nc1cc(Nc2cc(OC)ccn2)ncc1Cl | 5.77% | 7.66% | 6.6% |
| NC(=O)C1CCN(Cc2cccc(-c3ccc(-c4nc5cc(C(F)(F)F)ccc5[nH]4)cc3)c2)CC1 | -1.36% | -1.5% | -2.94% |
| N#Cc1ccc(-c2ccc(C(=O)NCCCCN3CCC(c4ccc5c(c4OCC(N)=O)CCCC5)CC3)nc2)cc1 | 3.35% | 0.86% | 2.97% |
| COc1ccc(-n2ccnc2SCC(=O)Nc2cc(C)ccc2C)c(OC)c1 | 0.44% | 0.63% | 0.53% |
| CC(C)(C)c1ccc(-c2cc3c(ccc4nc(N)nc(N)c43)[nH]2)cc1 | 1.02% | 1.64% | -0.3% |
| O[C@@H](c1cc(C(F)(F)F)nc2c(C(F)(F)F)cccc12)[C@H]1CCCCN1 | 13.6% and 1.21% | 8.31% and 0.88% | 7.19% and 1.05% |
| CC(C)(C)c1ccccc1SC1=C(O)CC2(CCNCC2)OC1=O | 0.78% | 0.64% | 1.29% |
| CCCCCCCCc1nc(C)c(Br)c(O)c1Br | 3.91% | 5.98% | 0.8% |
| COc1cc2c(c(Cl)c1OC)CCN(Cc1ccccc1)CC2c1ccc(NC(=O)C(F)(F)F)cc1 (stereo not given) | 3.91% | 2.68% | 2.44% |
| Clc1ncnc2ncn(Cc3cccc(Br)c3)c12 | 15.3% | 10.7% | 10.8% |
| CN(C)CCOc1cc(NC(=O)Nc2ccc(-c3ccncc3)c(Cl)c2)ccc1I | 2.24% | 1.09% | 1.54% |
| Cn1nc(-c2ccc(NC(=O)Nc3cc(C(F)(F)F)ccc3F)c(F)c2)c2cnc(NCCCn3ccnc3)nc21 | -0.19% | -1.5% | 0.5% |
| CC[C@H](C)CNC(=O)c1cncc(-c2cccc(CNC3Cc4ccccc4C3)c2)c1 | -0.1% | 0.31% | -1.15% |
| CC1CN(c2ccc(C(=O)NCC3CC3)cc2NC(=O)OCc2ccccc2)CC(C)O1 (stereo not given) | 0.19% | 0.86% | -0.78% |

| SMILES | inhibition [1] | inhibition [2] | inhibition [3] |
| --- | --- | --- | --- |
| COC1(C)Oc2ccc3cccc([N+](=O)[O-])c3c2C1=O (stereo not given) | 0.18% | -0.47% | -0.75% |
| COc1cccc(NC(=O)Nc2ccc(C)c(-c3ccc(C(=O)Nc4ccncc4)cc3)c2)c1 | -1.55% | -1.72% | -0.17% |
| CCCOc1ccc(-c2nonc2NC(=O)c2cccc(OC)c2)cc1OCCC | 8.68% | 10.9% | 10.5% |
| CCCN(Cc1ccc(C)cc1)Cc1cc(=O)c2cc(Cl)ccc2[nH]1 | 9.14% | 10.5% | 9.04% |
| O=C(O)C1CC(=O)N(c2ccc(Cl)cc2)C1 (stereo not given) | -1.68% | -0.45% | -1.26% |
| CCN(CC)S(=O)(=O)n1ncc2c3c(N)nc(N)nc3ccc21 | -2.64% | 0.17% | -2.31% |
| COc1ccc2nc3cc(Cl)ccc3c(NCCCN3CCNCC3)c2c1 | 3.27% | 3.25% | 2.39% |
| CCc1nc(N)nc(N)c1-c1ccc(Cl)cc1 | 2.26% | 3.31% | 3.36% |
| CCCc1cc(OCCCOc2ccccc2)ccc1OCCCON1C(=N)N=C(N)NC1(C)C | 20.6% | 26.8% | 14% |
| CC1c2cccc(O)c2CCN1CCc1ccc(Cl)c(Cl)c1 (stereo not given) | 12.5% | 7.34% | 5.5% |
| CS(=O)(=O)c1cccc2sc(N3CCN(C(=O)c4ccc([N+](=O)[O-])o4)CC3)nc12 | 35.6% | 23.7% | 3.97% |
| FC(F)(F)c1ccccc1OCc1cc(-c2ccncc2)c(COc2ccccc2C(F)(F)F)cc1C1=CCNCC1 | 2.44% | 2.17% | 2.81% |
| CC(C)(C)c1nn(-c2ccc(Cl)cc2)c2[nH]c(=O)c(CNCc3ccc4c(c3)OCO4)cc12 | 4.55% | 3.31% | 5.03% |
| CC(=NNC(S)=NCCc1ccccc1)c1ccccn1 | 57.4% | 68% | 23.6% |
| N#Cc1ccc(C(=O)Nc2cccc(-c3ccc(CN4CCCC4)cc3)c2)cc1 | 11.4% | 9.72% | 9.04% |
| COc1ccc2[nH]ccc(=NN=Cc3ccccc3)c2c1 | 13.5% | 9.86% | 5.06% |
| CN1CCN(CCCN(Cc2csc(-c3ccc(CNCc4ccccc4)cc3)n2)S(=O)(=O)c2ccc(F)cc2)CC1 | 14.9% | 17.1% | 10.1% |
